The results in this text go back to PubChem BioAssay.

Sequence of Streptavidin (Streptomyces avidinii) (P22629 whole entry, looked up): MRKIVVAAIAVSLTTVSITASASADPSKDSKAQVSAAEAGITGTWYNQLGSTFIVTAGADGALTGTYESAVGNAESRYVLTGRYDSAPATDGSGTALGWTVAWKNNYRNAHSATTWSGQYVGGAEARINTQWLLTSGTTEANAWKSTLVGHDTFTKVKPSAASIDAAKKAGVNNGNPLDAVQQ

The first test addresses Streptavidin (Streptomyces avidinii) (UniProt P22629). As to the kind of experiment: compounds binding control protein streptavidin – biophysical, small-molecule microarray, 635/667 nm fluorescence, artefact control for SMM compound annotation, primary screen (AID 1147).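 Further: signal reflects streptavidin binding to arrayed compounds as a control protein.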 Conditions: higher = more signal.
Compound `[N-]=[N+]=NCc1ccccc1[C@H]1OC(c2ccc(OCCCO)cc2)=N[C@@]1(CCS(=O)(=O)c1ccccc1)C(=O)NCc1ccccc1` registered a composite z-score of 1.25.
The same measure, in the same setting: the result for `COc1ccc([Si](C)(C)[C@H]2[C@H](CCO)O[C@@]3(C(=O)N(Cc4ccc(N5C(=O)c6ccccc6Oc6ccccc65)cc4)c4ccccc43)[C@@H]2C)cc1` reads -0.446; that for `O=C(NCC(O)CO)[C@@]1(CCS(=O)(=O)c2ccccc2)COC(c2ccc(OCCCO)cc2)=N1` (some centres undefined), 0.985; that for `C=CCC(OC(C)=O)[C@@H]1[C@@H](N(Cc2cccc3ccccc23)C(=O)Cc2ccc(F)cc2)c2cc(OCCCO)ccc2N1C(=O)c1ccc(-c2ccccc2)cc1` (some centres undefined), -0.153.
`C=CCNC(=O)[C@@H]1[C@H]2C(=O)O[C@H](c3ccccc3)[C@H](c3ccccc3)N2[C@H](c2ccc(O)cc2)[C@@]12C(=O)N(C(=O)OCCOC)c1ccc(C#CCCO)cc12` yielded a composite z-score of 0.945.
The compound `C=CCNC(=O)[C@@H]1[C@H]2C(=O)O[C@H](c3ccccc3)[C@H](c3ccccc3)N2[C@H](c2ccc(OCCO)cc2)[C@@]12C(=O)N(C(=O)OCCOC)c1ccc(C#CCCO)cc12` gave a composite z-score of 0.712.
In turn, `C=CCOC(=O)[C@H]1[C@@H]2C(=O)O[C@@H](c3ccccc3)[C@@H](c3ccccc3)N2[C@@H](c2ccc(OCCOC(=O)[C@H]3C[C@H]4C(=O)N[C@@H](CCCCNC(C)=O)C(=O)N4[C@H]3c3cccc(OCCO)c3)cc2)[C@]12C(=O)Nc1ccc(I)cc12` showed a composite z-score of 0.0123.
As to `COCCOC(=O)N1C(=O)[C@@]2(c3cc(C#CC4=CCCCC4)ccc31)[C@H](c1ccc(O)cc1)N1[C@H](c3ccccc3)[C@H](c3ccccc3)OC(=O)[C@H]1[C@@H]2C(=O)NC[C@H](O)c1ccccc1`, the composite z-score was determined as 0.318.
`CN1C(=O)C2C=CC(C(O)c3ccc(I)cc3)N(Nc3ccccc3)C2C1=O` (centres undefined) yielded a composite z-score of 1.76.

System in the next test: not listed separately
As to the kind of experiment: probe aInhba binding on compound microarray – biochemical, small-molecule microarray, 635/667 nm fluorescence, primary screen (AID 1148).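 Further: score merges 667nm spot fluorescence with signal-to-noise for antibody binding to printed compounds.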 Conditions: higher = more signal.
Compound `CN(C)C(=O)[C@@]1(Cc2ccccc2)COC(c2ccc(OCCCO)cc2)=N1` came in with a composite z-score of -0.661.
On the same count and under the same terms, the result for `CO[C@H]1O[C@H](CO)[C@@H](OC(=O)CCc2ccccc2)[C@H](OC(=O)c2cc3ccccc3[nH]2)[C@H]1OC(=O)c1cc2ccccc2[nH]1` reads 0.0391.
The compound `CN1C(=O)C2C=CC(C(O)c3cc(C(F)(F)F)cc(C(F)(F)F)c3)N(Nc3ccccc3)C2C1=O` (centres undefined) came in with a composite z-score of -0.128.
Compound `COCCOC(=O)N1C(=O)[C@@]2(c3cc(C#CCCO)ccc31)[C@H](C(N)=O)[C@H]1C(=O)O[C@H](c3ccccc3)[C@H](c3ccccc3)N1[C@@H]2c1ccc(OCCO)cc1` had a composite z-score of 0.0391.
As for `COCCOC(=O)N1C(=O)[C@@]2(c3cc(C#Cc4ccc(OC)cc4)ccc31)[C@H](C(=O)NC[C@H](O)c1ccccc1)[C@H]1C(=O)O[C@H](c3ccccc3)[C@H](c3ccccc3)N1[C@@H]2c1ccc(OCCO)cc1`, the composite z-score was 0.0184.
`COCCOC(=O)N1C(=O)[C@@]2(c3cc(C#CCNC(N)=O)ccc31)[C@H](c1ccc(OCCO)cc1)N1[C@H](c3ccccc3)[C@H](c3ccccc3)OC(=O)[C@H]1[C@@H]2C(N)=O` registered a composite z-score of -0.0131.
`CC(=O)NCCCC[C@@H]1NC(=O)[C@H]2C[C@@H](C(=O)NCCCCCNC(=O)CS)[C@@H](c3cccc(OCCO)c3)N2C1=O` returned a composite z-score of -0.128.
With `O=C1O[C@H](c2ccccc2)[C@H](c2ccccc2)N2[C@H]1[C@@H](C(=O)N1CCCCCCC1)[C@]1(C(=O)Nc3ccc(C#CC4(O)CCCCCC4)cc31)[C@H]2c1ccccc1OCCO`, the composite z-score is 1.97.
Still for that read-out and setting: the same measure for `COCCCNC(=O)[C@@]1(c2ccc([N+](=O)[O-])cc2)CC(=O)N(CC23CC4CC(CC(C4)C2)C3)[C@@H]1c1ccc(CO)cc1I`: 0.0906; for `COc1ccc(C#Cc2ccc3c(c2)[C@]2(C(=O)N3)[C@H](C(=O)N3CCCCCCC3)[C@H]3C(=O)O[C@H](c4ccccc4)[C@H](c4ccccc4)N3[C@@H]2c2ccc(O)cc2)cc1`: 0.939; for `C=C(/C(=C/C[C@H](OC(=O)c1ccncc1)c1cccc(OCCO)c1)c1cnc2ccccc2c1)C(C)C`: -0.05.
Take `CCCCCCCCCCC(O)C1C=CC2C(=O)N(C)C(=O)C2N1Nc1cc(OC)c(OC)c(OC)c1` (centres undefined): the composite z-score was 0.0086.
`Nc1cc(Br)ccc1C(=O)O` displayed a composite z-score of -0.0719.
Regarding `CN(C)C(=O)[C@]1(CCS(=O)(=O)c2ccccc2)N=C(c2ccc(OCCCO)cc2)O[C@@H]1c1ccccc1`, the composite z-score came out at 0.204.
On the same count and under the same terms, the result for `O=C1N(CCS(=O)(=O)c2ccccc2)Cc2ccccc2[C@@H]2OC(c3ccc(OCCCO)cc3)=N[C@]12CCS(=O)(=O)c1ccccc1` reads -0.108.
